Bioassay records (PubChem)
Shown are actives, neighbours in structure and some others; about 28% of the full set was active somewhere.
PTK2B oligo ant – Pyk2 (human) oligomerization antagonism; Q14289; Q293 cells, Pyk2 FERM NanoBiT luminescence; active compounds read low; z-score (the deposit names both 25 µM and 10 µM); 0.83% of 99,000 active;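 active = Z-score of -3 or lower, scaled per plate to the spread of control and sample wells; inactive = z-score above -3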;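 note: negative z-score means lost luminescence so less FERM oligomerization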
CYP2C19 inhib – inhibitors of human CYP2C19; 21% of 96,000 active; inhibition, % at 5 µM; CYP2C19 Supersomes, luciferin-H EGE luminescence, 30 min; AID 778;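 active = CYP2C19 inhibition above a set limit at 5 µM in the primary screen, cut at about 50% in these data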
CYP2C9 inh – inhibitors of human CYP2C9 | AID 777 | 20% of 96,000 active | inhibition, % at 5 µM | CYP2C9 Supersomes, luciferin-H conversion, luminescence | P11712;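 active = blocking of liver enzyme CYP2C9 beyond about 50% at 5 µM, limit read from the data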
Target sequence (P11712 whole entry, looked up): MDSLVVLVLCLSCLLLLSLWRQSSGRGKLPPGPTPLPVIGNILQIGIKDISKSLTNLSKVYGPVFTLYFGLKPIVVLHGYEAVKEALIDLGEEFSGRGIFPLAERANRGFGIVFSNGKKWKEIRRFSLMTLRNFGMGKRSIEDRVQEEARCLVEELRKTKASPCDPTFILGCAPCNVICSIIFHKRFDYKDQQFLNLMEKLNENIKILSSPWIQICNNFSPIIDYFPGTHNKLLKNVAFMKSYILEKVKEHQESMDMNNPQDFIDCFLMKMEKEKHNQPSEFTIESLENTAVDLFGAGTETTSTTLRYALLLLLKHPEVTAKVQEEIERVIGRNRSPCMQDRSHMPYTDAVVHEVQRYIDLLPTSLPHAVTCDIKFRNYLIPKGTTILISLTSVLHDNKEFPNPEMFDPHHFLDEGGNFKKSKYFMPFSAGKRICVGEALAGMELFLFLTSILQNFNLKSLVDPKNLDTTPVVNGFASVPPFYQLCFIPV
CYP2C19 act – cytochrome P450 2C19 (human) activation. recombinant CYP2C19, luciferin-H EGE luminescence; active compounds read high; 0 = fully inhibited enzyme, 1 = untreated enzyme. AID 1025. P33261. activation factor at 5 µM. 96,000 tested, under 10 active;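 active = activation factor of at least 2 at 5 µM in the primary screen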
CYP2C9 activ – activators of human CYP2C9. P11712. recombinant CYP2C9, luciferin-H conversion, luminescence; active compounds read high; factor 1 = untreated enzyme, 0 = blocked. activation factor at 5 µM. 1.4% of 96,000 active;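 active = activation factor of 2 or more for CYP2C9 at a 5 µM dose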
Hits are given with their value; n = inactive; x = no result shown.

SMILES	PTK2B oligo ant	CYP2C19 inhib	CYP2C9 inh	CYP2C19 act	CYP2C9 activ
COc1cccc(C(=O)Cn2c(N3CCOCC3)nc3c2c(=O)n(C)c(=O)n3C)c1	n	n	n	n	n
CN(CC(=O)Nn1cnnc1)S(=O)(=O)c1ccccc1	n	73.0	n	n	n
O=[N+]([O-])c1ccc(N2CCCCCC2)c([N+](=O)[O-])c1	n	n	n	n	n
COc1cccc(Cn2c(-c3cccs3)noc2=O)c1	n	82.5	n	n	n
O=C(CSc1nc(-c2ccccc2)nc2ccccc12)Nc1nccs1	n	n	n	n	n
CC(=O)OC(C(=O)NCc1ccco1)c1ccncc1 (stereo unspecified)	n	n	55.2	n	n
CC(C)CCNC(=O)Cn1c(=O)oc2cc(S(=O)(=O)N3CCc4ccccc43)ccc21	x	n	82.9	n	n
Cc1cc(C)n2nc(SCC(=O)Nc3c(C)n(C)n(-c4ccccc4)c3=O)nc2n1	n	n	n	n	n
CCCCn1c(N(CCOC(C)=O)C(C)=O)nc2ccccc21	n	x	x	x	x
CCOC(=O)c1cnn(-c2nc3c(C)cccc3s2)c1C(F)(F)F	n	n	n	n	n
O=C(NCCn1cccc1)c1cccc2ccccc12	n	n	n	n	n
COc1ccnc(Oc2ccc(C)cc2C)c1C#N	n	n	n	n	n
CC1CCCCN1c1nc(-c2ccncc2)nc2ccccc12 (stereo unspecified)	n	91.1	78.5	n	n
CCOC(=O)c1cccc(NC(=O)c2ccco2)c1	n	n	n	n	n
O=C(CSc1nc2ccccc2c(=O)n1NC(=O)Cc1ccccc1)NCCc1ccccc1	n	n	94	n	n
O=C(NNC(=O)c1ccccc1-n1cccc1)c1ccc(Cl)cc1	n	n	n	n	n
C=CCn1c(-c2csc3ccccc23)n[nH]c1=S	n	93	78	n	n
O=C(CSCc1cccc(Br)c1)N=Nc1c(O)[nH]c2ccccc12	n	n	n	n	n
O=C(Nc1ccc2c(c1)OCO2)C1CCCN1C(=O)OCc1ccccc1 (stereo unspecified)	n	99	81	n	n
CSc1ncc(Cl)c(C(=O)Nc2sc3c(c2C(=O)NCc2ccco2)CCCC3)n1	x	n	n	n	n
O=C(COc1cccc(NC(=O)c2ccco2)c1)c1ccccc1	n	n	n	n	n
CCOc1cc(C(=O)CCC(=O)OCC(=O)N2c3ccccc3NC(=O)C2(C)C)ccc1O	n	n	n	n	n
CCOC(=O)C1=C(CN2c3ccccc3CC2C)NC(=O)NC1c1ccccc1 (stereo unspecified)	n	n	n	n	n
CC(C(=O)N1CCCc2ccccc21)N1C(=O)c2ccccc2C1=O (stereo unspecified)	n	x	x	x	x
COc1ccc(NC(=O)COc2ccc(N(C)S(=O)(=O)c3ccc(C)cc3)cc2)cc1	n	x	x	x	x
SMILES	PTK2B oligo ant	CYP2C19 inhib	CYP2C9 inh	CYP2C19 act	CYP2C9 activ
CC1=C(C(=O)N(C)CCC#N)C2(CCCCC2)OC1=O	x	n	n	n	n
CCn1nnc(-c2ccccc2NC(=O)c2cc(OC)c(OC)c(OC)c2)n1	n	n	93	n	n
Cc1[nH]c2ccc(C(=O)OCCN(C)C)cc2c1C	n	85.5	n	n	n
COc1cccc(C(=O)N(Cc2cc3cc(C)ccc3[nH]c2=O)CC2CCCO2)c1 (stereo unspecified)	n	n	n	n	n
CNC(=O)CSc1nnc(-c2ccco2)n1-c1ccc(C)cc1	n	x	x	x	x
CCOC(=O)c1ccc(NC(=O)C(=O)NCc2ccncc2)cc1	n	n	50.8	n	n
CSc1ccc(S(=O)(=O)Nc2ccc(NC(C)=O)cc2)cc1	n	100	94	n	n
O=C(CCCOc1ccc(Cl)cc1Cl)Nc1cccnc1	n	72	52	n	n
Cc1ccccc1N1C(=O)c2cccc3c(N(C)CCO)ccc(c23)C1=O	n	50	n	n	n
O=C(CCCCn1c(=O)[nH]c2ccsc2c1=O)NCc1cccnc1	n	x	x	x	x
COc1ccc(C2=Nc3ccccc3OC2)cc1	n	70	58	n	n
NC(=O)CSc1nnc(COc2ccccc2)n1C1CCCCC1	n	79.8	56.2	n	n
CCOc1ccc(/C=N/n2cnnc2)cc1	n	82	n	n	n
CN1C(=O)c2cccc3c(S(=O)(=O)NCc4ccco4)ccc1c23	n	93.5	78.6	n	n
CCS(=O)(=O)c1ccc(-c2csc(-c3ccccc3)n2)c(Cl)c1Cl	n	n	n	n	n
CC1CCN(Cc2c(C#N)c3ccccc3n2C)CC1	n	81	n	n	n
Cc1cc(OCC(=O)Nc2ccncc2)ccc1Br	n	100	99	n	n
O=S(=O)(Nc1ccc(N2CCOCC2)cc1)c1ccccc1	n	99	84	n	n
CC(Oc1ccc(Cl)cc1Cl)c1nc(-c2ccc(NC(=O)c3ccco3)cc2)no1 (stereo unspecified)	n	n	54	n	n
Cn1c(NCC(O)c2ccccc2)nc2c1c(=O)n(Cc1ccc(Cl)cc1)c(=O)n2C (stereo unspecified)	n	n	53.4	n	n
Cc1ccc(C)c(N2CCN(C(=O)C3CCN(c4nc(C)cc(C)n4)CC3)CC2)c1	n	n	n	n	n
O=C(OC(C(=O)NCc1cccs1)c1ccccc1Cl)c1ccco1 (stereo unspecified)	n	88.5	91.1	n	n
COc1ccccc1C(=O)NC(C)c1ccccc1 (stereo unspecified)	n	55.6	n	n	2.4
Cc1nc2sc(C(c3cccc(F)c3)N3CCOCC3)c(O)n2n1 (stereo unspecified)	n	n	n	n	n
N#C/C(=C\c1ccc(Cl)cc1)c1n[nH]c(Cn2cncn2)n1	n	n	68	n	n
SMILES	PTK2B oligo ant	CYP2C19 inhib	CYP2C9 inh	CYP2C19 act	CYP2C9 activ
O=C(CSc1nnc(-c2ccccc2NC(=O)c2ccccc2)o1)OC1CCCCC1	n	x	x	x	x
Cn1c(=O)c2cn(-c3ccccc3)cc2n(C)c1=O	n	n	n	n	n
CCOc1ccc(C2c3c(oc4ccccc4c3=O)C(=O)N2c2ccc(C)cn2)cc1OC (stereo unspecified)	x	n	81.5	n	n
O=C(Nc1ccc2snnc2c1)Nc1cccc2ccccc12	n	n	n	n	n
c1ccc(Cc2nc(-c3ccccn3)no2)cc1	n	n	n	n	n
Cc1ccc2c(CN3C(=O)NC(C)(c4ccc5c(c4)OCO5)C3=O)cc(=O)oc2c1 (stereo unspecified)	n	92.3	98.3	n	n
CCOc1ccc(Cc2nnc(SCC(N)=O)n2C)cc1	n	n	n	n	n
